According to the supplement of paper PMC12669032:

Experiments:
Assay in all cases: growth AUC relative to DMSO control (median of replicates) (fraction); higher = more growth (less inhibition), active = hit call of the paper
Conditions in all cases: 20 µM; 24 h;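 active = AUC reduced over 20% with Padj below 0.05 in at least 2 of 3 replicates; inactive = otherwise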
Coprococcus comes = system: Coprococcus comes
Method in brief: (§1)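 Each value is the median of three biological replicates, grown on separate days, of a gut bacterial monoculture incubated anaerobically at 37 °C in mGAM with 20 µM compound (1% DMSO). Cultures started at OD600 0.05 and were read at OD600 hourly for 24 h, with the minimum OD set to 0. Area under the growth curve was normalised to the plate median of solvent-only wells, or to row and column medians on the industrial chemical plate.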

Escherichia coli ED1a = system: Escherichia coli ED1a
Method in brief: as §1

Escherichia coli IAI1 = system: Escherichia coli IAI1
Method in brief: as §1

Eubacterium rectale = system: Eubacterium rectale
Method in brief: as §1

[1] = system: Fusobacterium nucleatum subsp. animalis
Method in brief: as §1

Lactobacillus gasseri = system: Lactobacillus gasseri
Method in brief: as §1

Lactobacillus paracasei = system: Lactobacillus paracasei
Method in brief: as §1

Odoribacter splanchnicus = system: Odoribacter splanchnicus
Method in brief: as §1

[2] = system: Parabacteroides distasonis
Method in brief: as §1

Parabacteroides merdae = system: Parabacteroides merdae
Method in brief: as §1

Measured: growth AUC

c1ccc(Nc2ccccc2)cc1
inactive: Coprococcus comes 0.97 | Escherichia coli ED1a 0.986 | Escherichia coli IAI1 1.01 | Eubacterium rectale 0.9 | [1] 0.988 | Lactobacillus gasseri 1.1 | Lactobacillus paracasei 0.878 | Odoribacter splanchnicus 1.03 | [2] 1.02 | Parabacteroides merdae 0.983

O.O.O=[N+]([O-])c1ccc([O-])cc1.[Na+]
inactive: Coprococcus comes 1.09 | Escherichia coli ED1a 1.05 | Escherichia coli IAI1 1.01 | Eubacterium rectale 0.918 | [1] 0.968 | Lactobacillus gasseri 1.01 | Lactobacillus paracasei 1.04 | Odoribacter splanchnicus 0.85 | [2] 0.971 | Parabacteroides merdae 0.994

Clc1ccc(C(c2ccccc2Cl)C(Cl)Cl)cc1 (stereo not given)
inactive: Coprococcus comes 1.03 | Escherichia coli ED1a 1 | Escherichia coli IAI1 0.978 | Eubacterium rectale 0.952 | [1] 1.01 | Lactobacillus gasseri 0.496 | Lactobacillus paracasei 1.04 | Odoribacter splanchnicus 1.02 | Parabacteroides merdae 0.976
active: [2] 0.615

CC(C)N(C(=O)CS(=O)(=O)[O-])c1ccc(F)cc1.[Na+]
inactive: Coprococcus comes 0.982 | Escherichia coli ED1a 0.983 | Escherichia coli IAI1 0.984 | Eubacterium rectale 1.02 | [1] 0.956 | Lactobacillus gasseri 1.01 | Lactobacillus paracasei 0.957 | Odoribacter splanchnicus 1.13 | [2] 1.02 | Parabacteroides merdae 0.995

CCCN(CCOc1c(Cl)cc(Cl)cc1Cl)C(N)=O
inactive: Coprococcus comes 1 | Escherichia coli ED1a 1.01 | Escherichia coli IAI1 0.985 | Eubacterium rectale 1 | [1] 0.935 | Lactobacillus gasseri 0.946 | Lactobacillus paracasei 0.851 | Odoribacter splanchnicus 0.978 | [2] 0.949 | Parabacteroides merdae 0.977

CON=C(Cc1cccnc1)c1ccc(Cl)cc1Cl
inactive: Coprococcus comes 0.94 | Escherichia coli ED1a 1 | Escherichia coli IAI1 0.986 | Eubacterium rectale 0.919 | [1] 1.03 | Lactobacillus gasseri 1.03 | Lactobacillus paracasei 1.18 | Odoribacter splanchnicus 0.821 | [2] 1.04 | Parabacteroides merdae 1.01

COc1ccc(Cl)c(Cl)c1Cl
inactive: Coprococcus comes 0.994 | Escherichia coli ED1a 0.983 | Escherichia coli IAI1 1.02 | Eubacterium rectale 0.966 | [1] 0.982 | Lactobacillus gasseri 1.01 | Lactobacillus paracasei 0.993 | Odoribacter splanchnicus 1.01 | [2] 1.04 | Parabacteroides merdae 0.961

C=CCO/N=C(\CCC)C1=C([O-])CC(C)(C)C(C(=O)OC)C1=O.[Na+] (stereo not given)
inactive: Coprococcus comes 1.03 | Escherichia coli ED1a 1.02 | Escherichia coli IAI1 1.02 | Eubacterium rectale 1.12 | [1] 1.12 | Lactobacillus gasseri 0.892 | Lactobacillus paracasei 1.04 | Odoribacter splanchnicus 1.05 | [2] 1.01 | Parabacteroides merdae 1.06

Cc1nn(C)c(Oc2ccccc2)c1/C=N/OCc1ccc(C(=O)OC(C)(C)C)cc1
inactive: Coprococcus comes 0.996 | Escherichia coli ED1a 0.984 | Escherichia coli IAI1 0.991 | Eubacterium rectale 0.907 | [1] 0.973 | Lactobacillus gasseri 0.901 | Lactobacillus paracasei 1.01 | Odoribacter splanchnicus 1.01 | [2] 1.03 | Parabacteroides merdae 0.925

CC(C)c1ccccc1
inactive: Coprococcus comes 0.983 | Escherichia coli ED1a 0.987 | Escherichia coli IAI1 0.999 | Eubacterium rectale 0.968 | [1] 0.92 | Lactobacillus gasseri 1.17 | Lactobacillus paracasei 0.996 | Odoribacter splanchnicus 0.999 | [2] 1.04 | Parabacteroides merdae 1.02

O=[N+]([O-])c1ccc(O)cc1
inactive: Coprococcus comes 0.973 | Escherichia coli ED1a 1.01 | Escherichia coli IAI1 0.994 | Eubacterium rectale 0.994 | [1] 0.979 | Lactobacillus gasseri 0.985 | Lactobacillus paracasei 0.987 | Odoribacter splanchnicus 1.01 | [2] 0.99 | Parabacteroides merdae 0.99

COC1CCC2(CC1)NC(=O)C(c1cc(C)ccc1C)=C2OC1OC(CO)C(O)C(O)C1O (stereo not given)
inactive: Coprococcus comes 1.03 | Escherichia coli ED1a 1.03 | Escherichia coli IAI1 1.03 | Eubacterium rectale 1.1 | [1] 1.17 | Lactobacillus gasseri 0.948 | Lactobacillus paracasei 1.01 | Odoribacter splanchnicus 0.994 | [2] 1.01 | Parabacteroides merdae 1.05

Cc1ccc(C(C)NC(=O)[C@@H](NC(=O)OC(C)C)C(C)C)cc1 (stereo not given in full)
inactive: Coprococcus comes 1.01 | Escherichia coli ED1a 1.01 | Escherichia coli IAI1 0.992 | Eubacterium rectale 1.08 | [1] 1.08 | Lactobacillus gasseri 0.895 | Lactobacillus paracasei 1.02 | Odoribacter splanchnicus 0.953 | [2] 0.917 | Parabacteroides merdae 1.01

CCCCN(C)C(=O)Nc1ccc(Cl)c(Cl)c1
inactive: Coprococcus comes 1.04 | Escherichia coli ED1a 1.01 | Escherichia coli IAI1 1 | Eubacterium rectale 1.04 | [1] 1.01 | Lactobacillus gasseri 0.965 | Lactobacillus paracasei 0.98 | Odoribacter splanchnicus 0.901 | [2] 0.816 | Parabacteroides merdae 0.932

S=C([S-])NCCNC(=S)[S-].[Mn+2]
inactive: Coprococcus comes 0.998 | Escherichia coli ED1a 1.03 | Escherichia coli IAI1 1.03 | Eubacterium rectale 1.02 | [1] 1.04 | Lactobacillus gasseri 0.994 | Lactobacillus paracasei 1.16 | Odoribacter splanchnicus 1.06 | [2] 1.02 | Parabacteroides merdae 1.03

COC(=O)c1ccc(C(F)(F)F)nc1S(=O)(=O)[N-]C(=O)Nc1nc(OC)cc(OC)n1.[Na+]
inactive: Coprococcus comes 0.979 | Escherichia coli ED1a 0.983 | Escherichia coli IAI1 0.966 | Eubacterium rectale 0.961 | [1] 0.965 | Lactobacillus gasseri 0.986 | Lactobacillus paracasei 0.921 | Odoribacter splanchnicus 1.07 | [2] 1 | Parabacteroides merdae 0.974

CCOCCc1ccc(OCCNc2ncnc(CC)c2Cl)c(C)c1C
inactive: Coprococcus comes 0.978 | Escherichia coli ED1a 0.999 | Escherichia coli IAI1 0.961 | Eubacterium rectale 0.846 | [1] 1.07 | Lactobacillus gasseri 0.883 | Lactobacillus paracasei 0.929 | Odoribacter splanchnicus 1.01 | [2] 0.903 | Parabacteroides merdae 0.92

O=C(Oc1ccccc1)n1c(C(F)(F)F)nc2cc(Cl)c(Cl)cc21
inactive: Coprococcus comes 1.03 | [1] 0.71
active: Escherichia coli ED1a 0.704 | Escherichia coli IAI1 0.588 | Eubacterium rectale 0.635 | Lactobacillus gasseri 0.431 | Lactobacillus paracasei 0.688 | Odoribacter splanchnicus 0.0297 | [2] 0.106 | Parabacteroides merdae 0.144

O=C1NCC[n+]2ccccc21.[Br-]
inactive: Coprococcus comes 1.02 | Escherichia coli ED1a 0.966 | Escherichia coli IAI1 0.978 | Eubacterium rectale 1.07 | [1] 0.908 | Lactobacillus gasseri 0.882 | Lactobacillus paracasei 0.961 | Odoribacter splanchnicus 0.968 | [2] 0.923 | Parabacteroides merdae 0.972

CCCCOCCOC(=O)COc1ccc(Cl)cc1Cl
active: [2] 0.721
inactive: Coprococcus comes 0.982 | Escherichia coli ED1a 0.983 | Escherichia coli IAI1 0.983 | Eubacterium rectale 1.1 | [1] 0.92 | Lactobacillus gasseri 0.88 | Lactobacillus paracasei 0.962 | Odoribacter splanchnicus 0.97 | Parabacteroides merdae 0.954

Clc1ccc(Sc2cc(Cl)c(Cl)cc2Cl)cc1
inactive: Coprococcus comes 0.964 | Escherichia coli ED1a 0.972 | Escherichia coli IAI1 0.984 | Eubacterium rectale 0.943 | [1] 1.04 | Lactobacillus gasseri 0.86 | Lactobacillus paracasei 1.05 | Odoribacter splanchnicus 1.1 | [2] 1.01 | Parabacteroides merdae 0.976

Br[C@@H]1CC[C@H](Br)[C@H](Br)CC[C@@H](Br)[C@@H](Br)CC[C@H]1Br
active: Eubacterium rectale 0.773 | [2] 0.232 | Parabacteroides merdae 0.351
inactive: Coprococcus comes 1.05 | Escherichia coli ED1a 0.985 | Escherichia coli IAI1 1 | [1] 0.974 | Lactobacillus gasseri 0.789 | Lactobacillus paracasei 0.976 | Odoribacter splanchnicus 1.08

O=C(Nc1ccc(O)cc1-c1ccc(Cl)cc1)c1cccnc1Cl
inactive: Coprococcus comes 0.924 | Escherichia coli ED1a 0.986 | Escherichia coli IAI1 0.976 | Eubacterium rectale 0.962 | [1] 0.916 | Lactobacillus gasseri 1.02 | Lactobacillus paracasei 1 | Odoribacter splanchnicus 0.872 | [2] 1.01 | Parabacteroides merdae 0.994

NC(=O)c1c(Cl)cccc1Cl
inactive: Coprococcus comes 0.984 | Escherichia coli ED1a 1.01 | Escherichia coli IAI1 0.983 | Eubacterium rectale 1.09 | [1] 1.1 | Lactobacillus gasseri 0.917 | Lactobacillus paracasei 1.03 | Odoribacter splanchnicus 1.07 | [2] 0.99 | Parabacteroides merdae 0.996

c1ccc2c(c1)-c1cccc3c1c-2cc1ccccc13
inactive: Coprococcus comes 1.01 | Escherichia coli ED1a 0.985 | Escherichia coli IAI1 1.01 | Eubacterium rectale 1.03 | [1] 1.08 | Lactobacillus gasseri 1.02 | Lactobacillus paracasei 0.998 | Odoribacter splanchnicus 1.07 | [2] 1.31 | Parabacteroides merdae 1.05

CC(C)N(C(=O)CS(=O)CC(=O)O)c1ccc(F)cc1 (stereo not given)
inactive: Coprococcus comes 0.957 | Escherichia coli ED1a 1 | Escherichia coli IAI1 0.941 | Eubacterium rectale 0.829 | [1] 0.969 | Lactobacillus gasseri 1.01 | Lactobacillus paracasei 0.97 | Odoribacter splanchnicus 1.06 | [2] 1.08 | Parabacteroides merdae 0.977

COc1cccc(N(C)C(=S)Oc2cccc(C(C)(C)C)c2)n1
inactive: Coprococcus comes 0.954 | Escherichia coli ED1a 0.997 | Escherichia coli IAI1 0.982 | Eubacterium rectale 0.896 | [1] 0.971 | Lactobacillus gasseri 1.06 | Lactobacillus paracasei 0.707 | Odoribacter splanchnicus 1.11 | [2] 0.951 | Parabacteroides merdae 0.933

CCCCOC(=O)C(C)Oc1ccc(Oc2ccc(C(F)(F)F)cn2)cc1 (stereo not given)
inactive: Coprococcus comes 0.987 | Escherichia coli ED1a 1.02 | Escherichia coli IAI1 1.01 | Eubacterium rectale 1.09 | [1] 0.997 | Lactobacillus gasseri 0.914 | Lactobacillus paracasei 0.985 | Odoribacter splanchnicus 1.02 | [2] 0.768 | Parabacteroides merdae 0.961

COc1cc(OC)c(Cl)cc1N
inactive: Coprococcus comes 1.03 | Escherichia coli ED1a 1 | Escherichia coli IAI1 1.01 | Eubacterium rectale 1.03 | [1] 1.14 | Lactobacillus gasseri 0.969 | Lactobacillus paracasei 1.04 | Odoribacter splanchnicus 1.04 | [2] 1.02 | Parabacteroides merdae 1.04

C=CCc1ccc(OC)c(OC)c1
active: Odoribacter splanchnicus 0.694
inactive: Coprococcus comes 1.01 | Escherichia coli ED1a 0.994 | Escherichia coli IAI1 1.04 | Eubacterium rectale 1 | [1] 1.06 | Lactobacillus gasseri 1.03 | Lactobacillus paracasei 1 | [2] 1.3 | Parabacteroides merdae 1.04

N#Cc1ccccc1NC(=O)c1snc(Cl)c1Cl
inactive: Coprococcus comes 0.967 | Escherichia coli ED1a 0.993 | Escherichia coli IAI1 0.995 | Eubacterium rectale 1.04 | [1] 1.09 | Lactobacillus gasseri 1 | Lactobacillus paracasei 1.01 | Odoribacter splanchnicus 1.01 | [2] 1 | Parabacteroides merdae 1.02

[S]
inactive: Coprococcus comes 0.956 | Escherichia coli ED1a 0.976 | Escherichia coli IAI1 0.963 | Eubacterium rectale 1.04 | [1] 1.01 | Lactobacillus gasseri 0.959 | Lactobacillus paracasei 1.01 | Odoribacter splanchnicus 1.03 | [2] 0.986 | Parabacteroides merdae 1

NC(=S)Nc1cccc2ccccc12
inactive: Coprococcus comes 0.974 | Escherichia coli ED1a 0.96 | Escherichia coli IAI1 0.959 | Eubacterium rectale 1.03 | [1] 0.924 | Lactobacillus gasseri 0.888 | Lactobacillus paracasei 0.946 | Odoribacter splanchnicus 0.983 | [2] 1.05 | Parabacteroides merdae 0.915

C=CCOC(Cn1ccnc1)c1ccc(Cl)cc1Cl (stereo not given)
inactive: Escherichia coli ED1a 0.986 | Escherichia coli IAI1 0.967 | [1] 0.938 | Lactobacillus gasseri 0.851 | Lactobacillus paracasei 0.969 | Odoribacter splanchnicus 0.882 | [2] 0.847 | Parabacteroides merdae 0.919
active: Coprococcus comes 0.0723 | Eubacterium rectale 0.0607

O=C(Nc1ccc(Cl)cc1C(O)c1ccccc1)c1ccncc1 (stereo not given)
inactive: Coprococcus comes 1.04 | Escherichia coli ED1a 0.997 | Escherichia coli IAI1 0.958 | Eubacterium rectale 1.12 | [1] 1.08 | Lactobacillus gasseri 0.966 | Lactobacillus paracasei 0.943 | Odoribacter splanchnicus 0.971 | [2] 0.983 | Parabacteroides merdae 0.979
